The target in this assay is Sphingosine 1-phosphate receptor 1 (Homo sapiens) (UniProt P21453). Description: activation or potentiation of human S1P1 signaling – cell-based, primary and confirmation screens, CRE-bla reporter, primary screen (AID 449).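 Further: forskolin at 4 µM as EC80 and the EC20 agonist is SEW2871; 100% = SEW2871 at its EC100 plus forskolin at EC80.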 Particulars: S1P1 CRE-bla cells, forskolin, beta-lactamase FRET, potentiator mode, at 9.5 µM, stronger effect = higher value, 100% = saturating reference agonist, 0% = basal, S1P1 agonist co-added at EC20, 2 nM.
Sphingosine 1-phosphate receptor 1 (Homo sapiens), sequence (P21453 whole entry, looked up): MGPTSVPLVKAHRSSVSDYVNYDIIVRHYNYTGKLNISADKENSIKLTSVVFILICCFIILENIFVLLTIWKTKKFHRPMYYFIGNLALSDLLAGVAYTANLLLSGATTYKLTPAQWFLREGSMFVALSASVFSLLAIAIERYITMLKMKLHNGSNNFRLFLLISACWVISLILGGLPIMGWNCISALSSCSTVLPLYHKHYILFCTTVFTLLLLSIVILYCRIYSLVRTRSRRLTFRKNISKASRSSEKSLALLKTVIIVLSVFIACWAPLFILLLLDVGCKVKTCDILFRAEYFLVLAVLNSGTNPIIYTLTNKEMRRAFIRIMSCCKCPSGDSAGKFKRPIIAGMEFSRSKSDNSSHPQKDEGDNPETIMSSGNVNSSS

Setting [1] is: measured here: confirmation screen, triplicate average.

Molecules are shown by their SMILES. In all, about 56,000 compounds went through this assay and about 320 (0.57%) were called active.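 How the source made its calls: active means activation above a cutoff set at the mean activation of all tested compounds plus 3 SD (cut at about 54% in these data); inactive means the rest, inconclusive results apart.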 What follows is part of a selection rich in actives, with near analogues and random picks from the rest.

For `Fc1ccc2[nH]c3c(N4CCSCC4)ncnc3c2c1`, the activation was 73% (active). Further, the activation under setting [1] stood at 103%. In the case of `COC(=O)c1sc(NC(=O)c2ccc(OC)cc2OC)nc1C`, the activation was 108% (active). For the same compound, the activation under setting [1] was 94.2%. Take `Cc1noc(/C=C/N(C)C)c1S(=O)(=O)N1CCCC(C(=O)NCc2ccco2)C1` (stereo not drawn): the activation is -32.7% (inactive). In the case of `COc1ccc(N2C(=O)C3CCCN3C2c2cccc(OC)c2)cc1` (stereo not drawn), the activation is 5.4% (inactive).

As for `CN(C)c1ccnc2sc3c(=O)n(Cc4ccccc4)cnc3c12`, the activation was 75.3% (active). For the same compound, under setting [1], the activation stood at 84.4%. With `CCOc1ccc(NC(=O)CSc2nc3c(c(=O)n2-c2ccccc2OC)SCC3)cc1`, the activation is -5.9% (inactive).

Take `O=C(c1cc(-c2ccccc2O)on1)N1CCCC1`: the activation was -19% (inactive). For `CN(C)/C=C/c1c(C#N)c(=O)ncn1Cc1ccccc1`, the activation is -5.6% (inactive). As to `COCCCn1c2nc3ccccc3nc2c2c(=O)n(Cc3ccc(Cl)cc3)c(C)nc21`, the activation is 6% (inactive).

As to `CCCOC(=O)c1cc2ccccc2oc1=O`, the activation is -2.5% (inactive).

Regarding `C=C(Br)CN1CCN(CC(=C)Br)CC1`, the activation was -15.8% (inactive). In the case of `Cc1ccc(-c2nn(-c3ccccc3)cc2CN(Cc2ccccc2)C(=O)CCC(=O)O)o1`, the activation was -15.4% (inactive). With `COc1ccc(-c2c(C)nn3c(N4CCC(C(=O)N5CCCCC5)CC4)cc(C)nc23)cc1OC`, the activation is -7.7% (inactive). Consider `COc1ccc(C(=O)Nc2nncs2)c(OC)c1`, for which the activation is -24% (inactive). Take `O=C(c1cccc(C(=O)N2CCN(c3ccc(F)cc3)CC2)c1)N1CCN(c2ccc(F)cc2)CC1`: the activation was 46% (inactive). On the same count and under the same terms, with `O=S(N1CCCCCC1)C12CC3CC(CC(C3)C1)C2` (stereo not drawn) the figure was -13.3% (inactive); with `CCOCC(=O)NCc1ccc2c(c1)cc(C)n2C`, -18% (inactive); with `COC(=O)c1sc(NC(=O)c2csc3c2CCCC3)nc1C`, 8.7% (inactive). As to `CCCOc1ccc(-c2nc(N)n[nH]2)cc1`, the activation was 5.2% (inactive). As to `COc1ccc(CC(=O)n2nc(-c3cccnc3)nc2N)cc1`, the activation was 2.4% (inactive).

Turning to `COc1ccc(OC)c(C(=O)c2coc3ccc(OC)cc23)c1`, the activation is 7.5% (inactive).

As to `CC(C)OC(=O)c1sc2nc3c(cc2c1N)C(=O)CCC3`, the activation is -1.6% (inactive). Take `COc1ccc(C(=O)Nc2cccnc2)cc1C(=O)Nc1cccnc1`: the activation was 5.6% (inactive).

Take `COc1ccc(CCNC(=O)c2ccco2)cc1`: the activation is -9.8% (inactive).

Regarding `COc1ccc(-c2noc(-c3cccc(OC)c3OC)n2)cc1OC`, the activation was 84.3% (active). In addition, the activation under setting [1] came out at 77.6%. Consider `CCN(CC)P(=O)(C(NC(=O)OC)C(F)(F)C(F)(F)C(F)(F)C(F)F)N(CC)CC` (stereo not drawn), for which the activation was 2.6% (inactive). For the compound `COc1ncnc2sc3c(c12)CCCC3`, the activation is -21.1% (inactive). Consider `CC12CCC(C(=O)N(CCC#N)CCC#N)(CC1=O)C2(C)C` (stereo not drawn), for which the activation was -0.9% (inactive). In the case of `CCN(CC)S(=O)(=O)c1ccc2nc(CSc3nnnn3-c3ccc(O)cc3)[nH]c2c1`, the activation was -21.4% (inactive). Turning to `CCn1c(=O)cc(O)c2ccccc21`, the activation is -26.6% (inactive). In the case of `CCOC(=O)CSC1=C(C#N)C(c2ccco2)C(C(=O)OCc2ccccc2)=C(C)N1` (stereo not drawn), the activation was 11.9% (inactive). On the same count and under the same terms, with `O=C1CCCN1CCCNc1ncnc2c1[nH]c1ccccc12` the figure was 6.8% (inactive); with `Cc1cc(NC(=O)CN2CCCCC2C)nc2c1c(=O)oc1ccccc12` (stereo not drawn), -16.9% (inactive). As to `CN(CCCC(=O)Nc1nccs1)S(=O)(=O)c1ccc(Cl)cc1`, the activation is 20.6% (inactive). As to `COc1ccc(OC)c2sc(NC(=O)C3COc4ccccc4O3)nc12` (stereo not drawn), the activation is -1.3% (inactive).

In the case of `COc1ccc(-n2c(C)cc(C(=O)CSc3nnc(-c4cccs4)o3)c2C)cc1`, the activation was 114% (active). Besides, under setting [1], the activation came out at 111%. On to `Cc1ccc(S(=O)(=O)C2(S(=O)(=O)c3ccc(C)cc3)CCCC2)cc1`, for which the activation was -19.8% (inactive). As for `CCc1ccc(N(CC)c2ncnc3nc[nH]c23)cc1`, the activation was 56.5% (active). Moreover, under setting [1], the activation was 57.4%.

Take `CCc1ccccc1NC(=O)c1cccs1`: the activation was -18.1% (inactive). In the case of `CC[C@H]1CN2CCc3cc(OC)c(OC)cc3[C@@H]2C[C@@H]1C[C@H]1NCCc2cc(OC)c(OC)cc21`, the activation is 131% (active). Further, the activation under setting [1] came out at 101%.

Consider `c1nnc2c3c4c(sc3ncn12)CCC4`, for which the activation was -8.2% (inactive). Take `Cc1ccc(Cn2c(NC(=O)c3ccco3)nc3ccccc32)cc1`: the activation is -7.4% (inactive). As for `Cc1cc(C(=O)N2CCN(c3ccccn3)CC2)c(C)o1`, the activation is -7.8% (inactive).

As to `O=C(CCN1C(=O)COc2ccccc21)NCCCN1CCN(c2ccc(F)cc2)CC1`, the activation was -29.7% (inactive).

On to `O=c1c(-c2ccc3c(c2)OCCO3)c(C(F)(F)F)oc2cc(O)cc(O)c12`, for which the activation was 84% (active). Moreover, under setting [1], the activation was 95.4%. For `COc1ccc(CCNC(=O)CCn2c(=O)oc3ccccc32)cc1OC`, the activation is -30% (inactive). As to `COC(=O)C(C)n1cnc2c(nnn2-c2cccc(Cl)c2)c1=O` (stereo not drawn), the activation is -14.1% (inactive). Regarding `N#CCCN1CCN(S(=O)(=O)c2ccc(S(=O)(=O)NC3CCCCC3)cc2)CC1`, the activation was -9% (inactive). For `O=C(Cc1cccs1)N1CCCC(c2nc(-c3ccc(S(=O)(=O)N4CCCC4)cc3)no2)C1` (stereo not drawn), the activation was 18.8% (inactive). Take `COc1ccccc1NC1=NC2(CCCC2)N=C(N)N1`: the activation is 5.5% (inactive). On the same count and under the same terms, with `CC(=O)N1CCN(C(=O)c2cccc(S(=O)(=O)Nc3ccc(C)cc3)c2)CC1` the figure was -12.2% (inactive); with `FC(F)(F)c1cc(-c2ccco2)nc(N2CCOCC2)n1`, -22.2% (inactive); with `COCCOC(=O)C1=C(C)N=c2s/c(=C\c3cccs3)c(=O)n2C1c1cccs1` (stereo not drawn), 2.2% (inactive). Consider `CC1CSc2nnc(CCc3ccccc3)n21` (stereo not drawn), for which the activation was -14.3% (inactive). The same measure, in the same setting: with `CCc1ccccc1N(CC(=O)NCCSCc1ccco1)S(C)(=O)=O` the figure was -204% (inactive). With `Cc1cc(C)nc(NC(=O)Nc2ccccc2C(F)(F)F)n1`, the activation was -24.3% (inactive). As for `CCCN1CCN(C(=O)Cn2ncc3ccccc32)CC1`, the activation was -19.3% (inactive).

In the case of `Cc1cccc(NC(=O)COc2ccccc2C)n1`, the activation is 15.3% (inactive). `CC(C)(C)NC(=O)C(c1ccco1)N(Cc1ccc2c(c1)OCO2)C(=O)Cn1nnc2ccccc21` (stereo not drawn): the activation was 11.2% (inactive). For `CCCn1c(O)c(CN2CCCC(C)C2)c(C)c(C#N)c1=O` (stereo not drawn), the activation was 1% (inactive).

Values taken from PubChem BioAssay AID449 (The Scripps Research Institute Molecular Screening Center, 2006).
